Data published in the supplement of paper PMC9262897, “Low-cost anti-mycobacterial drug discovery using engineered E. coli” (Nature Communications, 2022).
Counter-ions that a name gives are not always drawn. ± gives the standard deviation of the averaged measurements.

Experiments:
Test in all cases: growth (OD600 after 10 h); higher = more growth (less inhibition)
[1] = test system: E. coli TESEC Alr+ wild-type control; conditions: compound 0.1 mM; raw OD600 reference: median of DMSO wells 0.241, cell-free background 0.041
Procedure: (§1)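 TESEC Mtb Alr E. coli, or the Alr+ wild-type control, in 384-well plates with Prestwick library compounds at 0.1 mM and 1% DMSO, across arabinose induction levels of 1E3 to 1E7 nM. Growth is read as OD600 after 10 h at 37 °C in triplicate biological replicates.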

[2] = test system: E. coli TESEC Mtb Alr; conditions: compound 0.1 mM
Procedure: as §1

[3] = test system: E. coli TESEC Mtb Asd; conditions: compound 0.1 mM
Procedure: (§2)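 TESEC E. coli strains in which the native enzyme is deleted and replaced by arabinose-inducible Mtb Asd, DapB, CysH or TrpD, each grown in its selective medium. Strains were screened against the Prestwick library at 0.1 mM and 1% DMSO in 384-well format at low and high arabinose induction. Growth is read as OD600 after 10 h in triplicate.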

[4] = test system: E. coli TESEC Mtb DapB; conditions: compound 0.1 mM
Procedure: as §2

[5] = test system: E. coli TESEC Alr+ wild-type control; conditions: compound 0.1 mM; raw OD600 reference: median of DMSO wells 0.49, cell-free background 0.052
Procedure: (§3)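 TESEC Mtb Alr E. coli (ΔaraC ΔtolC ΔentC Δalr ΔdadX, arabinose-inducible Mtb Alr) or the Alr+ wild-type control strain, grown in defined M9-fructose medium without D-alanine in 96-well plates with Prestwick library compounds at 0.1 mM and 1% DMSO. Low Alr induction is 0.1 µM arabinose and high induction is 10 mM arabinose.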

[6] = test system: E. coli TESEC Mtb Alr; conditions: compound 0.1 mM; remark: listed apart in the source
Procedure: as §3

[7] = arabinose 1000 nM, raw OD600 reference: median of DMSO wells 0.294, cell-free background 0.041
[8] = arabinose 10000 nM, raw OD600 reference: median of DMSO wells 0.264, cell-free background 0.041
[9] = arabinose 100000 nM, raw OD600 reference: median of DMSO wells 0.201, cell-free background 0.041
[10] = arabinose 1000000 nM, raw OD600 reference: median of DMSO wells 0.193, cell-free background 0.041
[11] = arabinose 10000000 nM, raw OD600 reference: median of DMSO wells 0.146, cell-free background 0.041
[12] = arabinose induction (level): High, raw OD600 reference: median of DMSO wells 0.331, cell-free background 0.041
[13] = arabinose induction (level): Low, raw OD600 reference: median of DMSO wells 0.417, cell-free background 0.041
[14] = arabinose induction (level): High, raw OD600 reference: median of DMSO wells […], cell-free background 0.041
[15] = arabinose induction (level): Low, raw OD600 reference: median of DMSO wells 0.227, cell-free background 0.041
[16] = arabinose 100 nM, raw OD600 reference: median of DMSO wells 0.413, cell-free background 0.052
[17] = arabinose 10000000 nM, raw OD600 reference: median of DMSO wells […], cell-free background 0.052

SMILES | growth [1] | growth [2, 7] | growth [2, 8] | growth [2, 9] | growth [2, 10] | growth [2, 11] | growth [3, 12] | growth [3, 13] | growth [4, 14] | growth [4, 15] | growth [5] | growth [6, 16] | growth [6, 17]
O=C(CCCN1CCN(c2ccccn2)CC1)c1ccc(F)cc1 [Azaperone] | 0.192 ± 0.0058 | 0.2624 ± 0.0023 | 0.294 ± 0.0053 | 0.164 ± 0.013 | 0.177 ± 0.0089 | 0.146 ± 0.0043 | 0.217 ± 0.017 | 0.326 ± 0.029 | 0.194 ± 0.0048 | 0.264 ± 0.05 | 0.395 ± 0.0085 | 0.423 ± 0.0076 | 0.304 ± 0.01
NS(=O)(=O)c1cc(C(=O)O)c(NCc2ccco2)cc1Cl [Furosemide] | 0.244 ± 0.0029 | 0.303 ± 0.0075 | 0.2547 ± 0.00051 | 0.242 ± 0.024 | 0.18 ± 0.0021 | 0.148 ± 0.0056 | 0.353 ± 0.011 | 0.408 ± 0.054 | 0.181 ± 0.0028 | 0.194 ± 0.0081 | 0.613 ± 0.019 | 0.406 ± 0.012 | 0.353 ± 0.014
Clc1ccc(C(c2ccccc2Cl)C(Cl)Cl)cc1 (stereo unspecified) [Mitotane] | 0.224 ± 0.0027 | 0.215 ± 0.017 | 0.224 ± 0.01 | 0.183 ± 0.012 | 0.0935 ± 0.018 | 0.133 ± 0.013 | 0.213 ± 0.018 | 0.204 ± 0.018 | 0.208 ± 0.0072 | 0.224 ± 0.033 | 0.403 ± 0.0086 | 0.38 ± 0.011 | 0.0729 ± 0.0022
Cc1ccc(-c2cc(C(F)(F)F)nn2-c2ccc(S(N)(=O)=O)cc2)cc1 [Celecoxib] | 0.0401 ± 0.00046 | 0.041 ± 0.0023 | 0.0401 ± 0.00091 | 0.0415 ± 0.0019 | 0.0418 ± 0.0037 | 0.04133 ± 0.00035 | 0.04733 ± 0.00047 | 0.0479 ± 0.00085 | 0.0473 ± 0.00055 | 0.0486 ± 0.0019 | 0.425 ± 0.11 | 0.308 ± 0.021 | 0.0533 ± 0.0036
NCCNCCNCCNCCN [Tetraethylenepentamine pentahydrochloride] | 0.273 ± 0.0096 | 0.313 ± 0.013 | 0.263 ± 0.0027 | 0.217 ± 0.028 | 0.181 ± 0.011 | 0.136 ± 0.0077 | 0.337 ± 0.074 | 0.441 ± 0.0047 | 0.196 ± 0.003 | 0.22 ± 0.015 | 0.4747 ± 0.0042 | 0.414 ± 0.0053 | 0.303 ± 0.01
CCC[C@@H]1C[C@@H](C(=O)N[C@@H]([C@H]2O[C@H](SC)[C@H](O)[C@@H](O)[C@H]2O)[C@@H](C)O)N(C)C1 [Lincomycin hydrochloride] | 0.0958 ± 0.0084 | 0.122 ± 0.011 | 0.086 ± 0.003 | 0.113 ± 0.0046 | 0.0692 ± 0.0033 | 0.0731 ± 0.00091 | 0.151 ± 0.017 | 0.204 ± 0.02 | 0.172 ± 0.03 | 0.179 ± 0.043 | 0.486 ± 0.057 | 0.443 ± 0.0099 | 0.12 ± 0.019
Nc1cc(C(Cl)=C(Cl)Cl)c(S(N)(=O)=O)cc1S(N)(=O)=O [Clorsulon] | 0.224 ± 0.0038 | 0.278 ± 0.0056 | 0.269 ± 0.0061 | 0.214 ± 0.029 | 0.179 ± 0.0043 | 0.15 ± 0.0072 | 0.283 ± 0.025 | 0.3101 ± 0.0016 | 0.216 ± 0.014 | 0.248 ± 0.016 | 0.53 ± 0.0087 | 0.414 ± 0.011 | 0.335 ± 0.025
COCCCC/C(=N\OCCN)c1ccc(C(F)(F)F)cc1 [Fluvoxamine maleate] | 0.225 ± 0.0049 | 0.274 ± 0.0066 | 0.26 ± 0.013 | 0.214 ± 0.016 | 0.133 ± 0.0052 | 0.136 ± 0.0081 | 0.295 ± 0.079 | 0.231 ± 0.044 | 0.183 ± 0.014 | 0.229 ± 0.05 | 0.518 ± 0.051 | 0.416 ± 0.0072 | 0.319 ± 0.0054
CC1CS(=O)(=O)CCN1/N=C/c1ccc([N+](=O)[O-])o1 (stereo unspecified) [Nifurtimox] | 0.04547 ± 0.00025 | 0.0539 ± 0.0037 | 0.04127 ± 0.00031 | 0.0564 ± 0.0035 | 0.0414 ± 0.00017 | 0.0554 ± 0.00081 | 0.212 ± 0.049 | 0.237 ± 0.017 | 0.188 ± 0.029 | 0.251 ± 0.019 | 0.354 ± 0.021 | 0.0469 ± 0.00035 | 0.0644 ± 0.012
CN1CCN(C(c2ccccc2)c2ccc(Cl)cc2)CC1 (stereo unspecified) [Chlorcyclizine hydrochloride] | 0.179 ± 0.0072 | 0.215 ± 0.021 | 0.174 ± 0.021 | 0.178 ± 0.0045 | 0.07137 ± 0.00015 | 0.1236 ± 0.00055 | 0.149 ± 0.0065 | 0.221 ± 0.0041 | 0.205 ± 0.014 | 0.261 ± 0.032 | 0.4416 ± 0.0038 | 0.4163 ± 0.0041 | 0.222 ± 0.033
OCCN1CCN(CCCN2c3ccccc3Sc3ccc(C(F)(F)F)cc32)CC1 [Fluphenazine dihydrochloride] | 0.0421 ± 0.0038 | 0.041 ± 0.0026 | 0.0391 | 0.03987 ± 0.00021 | 0.03867 ± 0.00012 | 0.0405 ± 0.00052 | 0.0496 ± 0.00091 | 0.0515 ± 0.0021 | 0.0483 ± 0.00055 | 0.15 ± 0.1 | 0.04827 ± 0.00025 | 0.286 ± 0.21 | 0.0529 ± 0.00081
NC(=O)NC1NC(=O)NC1=O (stereo unspecified) [Allantoin] | 0.253 ± 0.015 | 0.281 ± 0.017 | 0.258 ± 0.0083 | 0.244 ± 0.0082 | 0.173 ± 0.0071 | 0.142 ± 0.0025 | 0.375 ± 0.027 | 0.424 ± 0.028 | 0.192 ± 0.0069 | 0.276 ± 0.1 | 0.438 ± 0.049 | 0.41 ± 0.011 | 0.28 ± 0.14
COc1ccc(CC2c3cc(OC)c(OC)cc3CC[N+]2(C)CCC(=O)OCCCCCOC(=O)CC[N+]2(C)CCc3cc(OC)c(OC)cc3C2Cc2ccc(OC)c(OC)c2)cc1OC (stereo unspecified) [Atracurium besylate] | 0.177 ± 0.0075 | 0.271 ± 0.013 | 0.25 ± 0.011 | 0.174 ± 0.014 | 0.127 ± 0.0067 | 0.137 ± 0.006 | 0.283 ± 0.059 | 0.398 ± 0.037 | 0.171 ± 0.017 | 0.218 ± 0.05 | 0.431 ± 0.027 | 0.416 ± 0.014 | 0.336 ± 0.06
COc1ccc2c(c1)c(CC(=O)O)c(C)n2C(=O)c1ccc(Cl)cc1 [Indomethacin] | 0.141 ± 0.0034 | 0.186 ± 0.008 | 0.2 ± 0.0069 | 0.124 ± 0.0036 | 0.0963 ± 0.0012 | 0.105 ± 0.0024 | 0.172 ± 0.017 | 0.196 ± 0.036 | 0.156 ± 0.0079 | 0.214 ± 0.073 | 0.392 ± 0.0071 | 0.366 ± 0.032 | 0.143 ± 0.0065
COc1ccc2c(c1)C(=O)N(CCc1ccc(S(=O)(=O)NC(=O)NC3CCCCC3)cc1)C(=O)C2(C)C [Gliquidone] | 0.06 ± 0.018 | 0.0483 ± 0.0024 | 0.04083 ± 0.00021 | 0.0728 ± 0.0039 | 0.0491 ± 0.00068 | 0.119 ± 0.0032 | 0.126 ± 0.027 | 0.0965 ± 0.065 | 0.157 ± 0.015 | 0.173 ± 0.0091 | 0.0675 ± 0.001 | 0.108 ± 0.046 | 0.116 ± 0.0081
CC(C)(C)NCC(O)COc1cccc2c1CC(O)C(O)C2 (stereo unspecified) [Nadolol] | 0.254 ± 0.016 | 0.303 ± 0.014 | 0.267 ± 0.0029 | 0.192 ± 0.025 | 0.2 ± 0.0078 | 0.137 ± 0.0026 | 0.336 ± 0.067 | 0.442 ± 0.0083 | 0.201 ± 0.02 | 0.259 ± 0.018 | 0.493 ± 0.12 | 0.408 ± 0.011 | 0.384 ± 0.015
CO/N=C(\C(=O)N[C@@H]1C(=O)N2C(C(=O)O)=C(COC(N)=O)CS[C@H]12)c1ccco1 [Cefuroxime sodium salt] | 0.0579 ± 0.0016 | 0.0404 ± 0.0013 | 0.0396 ± 0.00059 | 0.0725 ± 0.0027 | 0.0701 ± 0.0021 | 0.115 ± 0.0014 | 0.213 ± 0.0073 | 0.232 ± 0.0044 | 0.229 ± 0.013 | 0.16 ± 0.009 | 0.0629 ± 0.0034 | 0.04693 ± 0.0004 | 0.169 ± 0.024
